± gives the standard deviation. Where only a bound is given, the exact number is not on record here.

The test system of this test is EfPiwi piRISC loaded with L1MC piRNA (26 nt). Briefly: pre-steady-state target cleavage rate (min^-1); auxiliary factor: 500 nM Ephydatia muelleri Gtsf1; guide: L1MC piRNA 5'p-UAACUAAAUACUAUGCAAGCUGUAGG; MIWI and MILI are mouse PIWI proteins and EfPiwi is from a freshwater sponge; tags in brackets are library labels; higher = faster piRNA-guided slicing of the target. The method in brief:
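Cleave-'n-Seq: 1 nM active affinity-purified piRISC with one synthetic guide and 0.1 nM transcribed, DNA-blocked target RNA library were mixed, with or without 500 nM GTSF1 partner protein, in HEPES–potassium acetate buffer at 33 °C for 0–8 or 0–960 min. Uncleaved targets were sequenced and normalised to depth and to weakly complementary targets, three trials were pooled, and k3 was capped at 0.0001 min^-1. The pre-steady-state cleavage rate was fitted […].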
Consider UCCUGGAUCAGCUAGCAUAGUAAUUAGUUA, for which the “pre-steady-state target cleavage rate” value came to 0.00458 ± 0.0024. The figure for UCCUGGAUGAGCUUGCAUAGUACUUAGUUA is 0.0106 ± 0.0037; for UCCUGCUAGUGCUUGCAUAGUAUUUAGAAA it is 0.00258 ± 0.0014. For UCCUGGAUGUCCUUGCAUAGUAUUAAGUUA the value was 0.00404 ± 0.0034; for UCCUCCUACAGCUUGCAUAGUAAAUUCAAA, 0.00279 ± 0.0021; for UCCUGCAUGAGCUUGCAUAGUAUUUAGUAA, 0.0061 ± 0.0025. As for UCCUCCUACAGCUUGCUUAGUAAUUAGUUA, the “pre-steady-state target cleavage rate” value was found to be 0.0113 ± 0.0049. For UCCUCCUAGUCCUUGCAUAGUAUUUAGAAA the value was 0.00217 ± 0.0013. UCCUGGAACAGCUUGCAUAGUAUUUAGAUUA: the “pre-steady-state target cleavage rate” value is 0.00539 ± 0.002.

In the case of “UCCUCCUACAGCUUGCAUAGUAUUUAGUUU [g2:g26:cont:t1U]”, the “pre-steady-state target cleavage rate” value came to 0.265 ± 0.062. For UCCUGCUACAGCUUGGAUUGUAUUUAGUUA the value was 0.00362 ± 0.002. For UCCUGGAACAGCUUGCAAAGUAUAUAGUUA the value was 0.00745 ± 0.0042; for UCCUGGAUGUCGAACCAUAGUAUCUUAGUUA, less than 0.0001. Regarding UCCUGGAACAGCAUGCAUAGUAUUUAGUUA, the “pre-steady-state target cleavage rate” value amounted to 0.0466 ± 0.011. For UCCUGGAUCAGCUUGGAUAGUAUUUAGAAA the value was 0.00249 ± 0.0024; for UCCUGGAUGAGCUUGCAUAGUUUUUAGAAA, 0.00315 ± 0.0019. The figure for UCCUGGAUGUCGAACGUAAGUAUUUAAUUA is less than 0.0001; for UCCUGGAUGUCGUUAGCAUAGUAUUUAGUUA it is 0.00456 ± 0.0035; for UCCUCCACAGCUUGCAUAGUAUUUAGUUA it is 0.0564 ± 0.018. With UCCUCCUACAGCUUGCAUAGUAUUAUCAAA, the “pre-steady-state target cleavage rate” value was found to be 0.00273 ± 0.0027.

As to UCCUGGAUGAGCUUGCGAUAGUAUUUAGUUA, the “pre-steady-state target cleavage rate” value was determined as 0.00307 ± 0.0022. For UCCUGCUAGUGCUUGCAUAGUAUUUAGUAA the value was 0.00297 ± 0.0015; for UCCUGCUACAGCUUGCAUAGUAAUUAGAUA, 0.00345 ± 0.0018; for UCCUGGAUGAGCUUGCAUAGUAUUUGAGUUA, 0.00491 ± 0.0024. The figure for UCCUGGAUCUGCUUGCAUAGUAUUAAGUUA is 0.00735 ± 0.0037; for UCCUGGAUGUCGAACCAUAGUAAUUAGUUA it is less than 0.0001. The figure for UCCUCCAACAGCAUGCAUAGUAUUUAGUUA is 0.0161 ± 0.0047; for UCCUGGAUCAGCUAGCUUAGUAUUUAGUUA it is 0.00676 ± 0.0036. Take UCCUGGAUGUCGAACGUAUGUAUUUUGUUA: the “pre-steady-state target cleavage rate” value was less than 0.0001.

With UCCUGGAACAGGUUGCAUAGUAUUUAGAUA, the “pre-steady-state target cleavage rate” value came out at 0.00362 ± 0.0019. For UCCUGGAACAGCUAGCAAAGUAUUUAGUUA the value was 0.00366 ± 0.0025. The figure for UCCUGGAUGUCGAACCAUAGUCUUUAGUUA is less than 0.0001; for UCCUGCUACAGCUUGCAUAGUAUUAUGUAA it is 0.00194 ± 0.0019; for UCCUGGUACAGGAAGCAUAGUAUUUAGUUA it is 0.00248 ± 0.0023. Turning to UCCUGGAUGUGCAAGCAUAGUAUUUAGUUA, the “pre-steady-state target cleavage rate” value was 0.00427 ± 0.0022. The figure for UCCUGGAUCAGCUUGCAUAGUAAUAAGUUA is 0.00234 ± 0.0018. Regarding UCCUGGAUGAGCUAGCAUAGUAUUAAGUUA, the “pre-steady-state target cleavage rate” value is 0.00293 ± 0.0024. Take UCCUGCUACAGCUUGCAUAGUAUUGUAGUUA: the “pre-steady-state target cleavage rate” value worked out at 0.00279 ± 0.0016. For the sequence UCCUGGAUGUCGAUGCAAAGUAUUUUGUUA, the “pre-steady-state target cleavage rate” value is less than 0.0001.

For the sequence UCCUGGAUGUCGAACGACAGUAUUUAGUUA, the “pre-steady-state target cleavage rate” value was less than 0.0001.
